Compounds with a hit are over-represented: about 10% of the library has one in this group of screens.
VDR inh = inhibitors of human vitamin D receptor | VDR-SRC2-3 peptide fluorescence polarization, 2 h | Potency, µM, for the others: max response, negative = inhibition, hits mostly inhibitors | actives 0.93% (n = 400,000); also: potency is read from the fitted curve at half-maximal effect
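Measured by FP: displacement of SRC2-3 coactivator peptide from VDR by library compounds, following a two-hour ambient incubation.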
PLK1 PBD inh = PLK1 (human) polo-box domain binding inhibition | actives 2.8% (n = 360,000) | Plk1 PBD binding of FITC phosphopeptide, fluorescence polarization | Potency, µM, inactives show max response, negative = inhibition, hits mostly inhibitors | P53350; also: potency is read from the fitted curve at half-maximal effect; series mostly up to about 57 µM; nearly all actives have a fitted effect of over 65% in size
Target sequence (P53350 whole entry, looked up, the tested form may be a part): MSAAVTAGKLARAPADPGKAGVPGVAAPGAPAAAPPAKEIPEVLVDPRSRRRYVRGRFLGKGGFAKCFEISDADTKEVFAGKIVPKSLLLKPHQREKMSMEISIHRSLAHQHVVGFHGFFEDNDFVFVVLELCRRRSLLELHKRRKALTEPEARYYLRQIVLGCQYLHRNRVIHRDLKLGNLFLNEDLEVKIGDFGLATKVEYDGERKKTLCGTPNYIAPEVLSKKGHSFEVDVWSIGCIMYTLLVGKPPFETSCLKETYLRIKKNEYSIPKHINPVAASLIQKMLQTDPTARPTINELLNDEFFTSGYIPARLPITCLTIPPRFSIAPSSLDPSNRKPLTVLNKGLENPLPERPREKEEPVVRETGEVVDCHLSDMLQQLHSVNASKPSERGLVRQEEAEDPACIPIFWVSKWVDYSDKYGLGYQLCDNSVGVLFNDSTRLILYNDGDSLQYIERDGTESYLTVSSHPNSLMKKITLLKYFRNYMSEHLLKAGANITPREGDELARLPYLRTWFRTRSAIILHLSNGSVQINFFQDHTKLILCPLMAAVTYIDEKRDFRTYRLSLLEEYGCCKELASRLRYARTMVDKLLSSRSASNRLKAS
CCT chaperon mod = modulators of cytosolic chaperonin (CCT/TRiC) activity | purified chaperonin ATPase assay, HTRF ADP detection, 30 min | activity change, % (no concentration beside the values), hits read low | actives 0.3% (n = 360,000) | AID 651819; in the data active = activity change below about -30%
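TRiC (40 or 20 nM final, by batch activity) in 30 mM Tris pH 7.4, 100 mM KCl, 5 mM MgCl2, 1 mM DTT was treated with compound at 76 uM single dose, then 10 uM ATP, 30 min at 37 °C. ADP was read by HTRF Transcreener.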
Sfp inh = blocks B. subtilis Sfp PPTase activity | Q9F4F7 | Biochemical Sfp PPTase activity, qHTS | Potency, µM, inactives show largest response in the series, negative = inhibition, usual class: inhibitors | actives 3.5% (n = 310,000);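 also: the enzyme is Sfp with the accession as filed and its product quenches rhodamine fluorescence; potency is read from the fitted curve at half-maximal effect; 0% = enzyme reaction without inhibitor and -100% = no enzyme wells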
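Buffer: 50 mM Hepes-Na pH 7.6, 10 mM MgCl2, 0.01% Nonidet P-40, 0.01% BSA. Enzyme 15 nM, pre-exposed to compound 15 min; substrates then added and fluorescence change tracked over 30 min.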
G9a block = G9a (human) methyltransferase inhibition; Q96KQ7; G9a H3K9 monomethylation, AlphaScreen, 2 h; Potency, µM (series often up to 102 µM), inactives show at the top dose activity, negative = inhibition, actives largely listed as inhibitors; actives 8.8% (n = 350,000); also: potency is read from the fitted curve at half-maximal effect; nearly all actives have a fitted effect of over 75% in size
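Using a bead-based AlphaScreen, monomethylated H3K9 product from 2 h room-temperature reactions (G9a 20 nM, peptide 500 nM, SAM 20 uM) was detected with 0.5 ug/mL rabbit anti-H3K9me1 antibody.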
Mm-Cpn inhibitor = blocks the Methanococcus maripaludis chaperonin Mm-Cpn; purified Mm-Cpn ATPase, ADP Transcreener TR-FRET; Potency, µM (doses to about 76.9 µM), for inactives: at the top dose activity, negative = inhibition, actives largely listed as inhibitors; actives 0.031% (n = 330,000); AID 504842; also: potency is read from the fitted curve at half-maximal effect; nearly all actives have a fitted effect of over 80% in size
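Compound-treated chaperonin, 25 nM final, turns over 10 uM ATP at 37°C for 30 min following a 10 min preincubation; ADP generated competes with ADP-d2 for Eu-cryptate antibody, lowering FRET.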
* = called active by the depositor; [ ] = remark or other dose. Unless noted, calls follow the shape of the dose curve; as a rule, active = well fitted curve in the direction sought with a large enough effect; inconclusive = small, poorly fitted or top-dose-only effect, or another doubt; inactive = no such curve, though single readings can be large; an effect the other way counts as inactive or inconclusive. Unless noted, % is scaled to controls: 0 for no effect and ±100 for the full control effect.

Results for CC(=O)N1CCC(=NNS(=O)(=O)c2cccc([N+](=O)[O-])c2)CC1 ?
VDR inh: -2%; PLK1 PBD inh: -20%; CCT chaperon mod: 0; Sfp inh: -27%; G9a block: 10µM*; Mm-Cpn inhibitor: -3%

How did O=C(O)/C(=C\c1ccc(F)cc1)c1ccc(-c2ccccc2)cc1 do in these assays?
VDR inh: -17%; PLK1 PBD inh: 24µM*; CCT chaperon mod: -3; Sfp inh: 11%; G9a block: 3%; Mm-Cpn inhibitor: -1%

Results for CCOc1ccc2nc(N3CCCC(C(=O)NCCCN4CCCCC4)C3)sc2c1 (configuration not stated) ?
VDR inh: 6%; PLK1 PBD inh: -5%; CCT chaperon mod: -2; Sfp inh: 20%; G9a block: -22%; Mm-Cpn inhibitor: -4%

How did Cc1csc(NC(=O)CSc2nc3[nH]ncc3c(=O)[nH]2)n1 do in these assays?
VDR inh: inconclusive; PLK1 PBD inh: 21µM*; CCT chaperon mod: -3; Sfp inh: 5%; G9a block: 32%; Mm-Cpn inhibitor: 1%

What do the screens show for `[O][C@H]1[C@@H](O)[C@@H](CO)O[C@@H](O[C@@H]2[C@@H]3OC[C@H]2O[C@H](O[C@@H]2[C@@H](O)[C@H](C[C@@H]4[C@@H]5OC[C@H]4O[CH][C@@H]5O)O[C@H](CO)[C@@H]2OS(=O)(=O)O)[C@@H]3OS(=O)(=O)O)[C@@H]1O`?
VDR inh: 0%; Sfp inh: 5%; G9a block: 16µM*

What do the screens show for `Oc1cccc(-c2nc3ccccc3s2)c1`?
VDR inh: -6%; PLK1 PBD inh: -18%; CCT chaperon mod: 0; Sfp inh: 0%; G9a block: inconclusive; Mm-Cpn inhibitor: -2%

Results for CN(C)CCCNc1ncnc2sc(-c3ccccc3)cc12 ?
VDR inh: -21%; PLK1 PBD inh: -7%; CCT chaperon mod: -2; Sfp inh: 56µM*; G9a block: inconclusive; Mm-Cpn inhibitor: -2%

Results for COc1ccc(CN2CCN(Cc3ccco3)CC2)cc1 ?
VDR inh: 15%; PLK1 PBD inh: -2%; CCT chaperon mod: 2; Sfp inh: inconclusive; G9a block: inconclusive; Mm-Cpn inhibitor: -2%

Results for Cc1ccc(S(=O)(=O)N2CCCCC2)cc1C(=O)NCCCN1CCOCC1 ?
VDR inh: -7%; PLK1 PBD inh: -8%; CCT chaperon mod: 1; Sfp inh: 10%; G9a block: -5%; Mm-Cpn inhibitor: 1%

Results for CCOC(=O)c1c(NC(=O)c2cccnc2)sc(C)c1C ?
VDR inh: -11%; PLK1 PBD inh: -8%; CCT chaperon mod: -4; Sfp inh: -11%; G9a block: 22%[59 µM]; Mm-Cpn inhibitor: 2%

What do the screens show for `COc1cc(C(=S)N2CCOCC2)cc(OC)c1OC(=O)c1ccc(F)cc1`?
VDR inh: inconclusive; PLK1 PBD inh: 12µM*; CCT chaperon mod: 0; Sfp inh: 28µM*; Mm-Cpn inhibitor: -3%

How did Cc1cc[n+](-c2ccccc2)c2ccccc12 do in these assays?
VDR inh: 84%; PLK1 PBD inh: -16%; CCT chaperon mod: -4; Sfp inh: 9%; G9a block: 25µM*; Mm-Cpn inhibitor: 7%

What do the screens show for `CCOc1ccc(-n2c(SCc3cc(=O)oc4cc(C)ccc34)nnc2-c2cccnc2)cc1`?
VDR inh: -4%; PLK1 PBD inh: 3%; CCT chaperon mod: -1; Sfp inh: 6%; G9a block: 7%[59 µM]; Mm-Cpn inhibitor: 0%

How did Cn1c(OCC2CCCO2)nc2cc(-c3ccccc3)sc2c1=O (configuration not stated) do in these assays?
PLK1 PBD inh: -11%; CCT chaperon mod: -48*

How did Cc1ccccc1OCCn1c(-c2ccc(Cl)cc2)nc2ccccc2c1=O do in these assays?
VDR inh: -15%; G9a block: inconclusive

Results for O=C(CN1C(=O)CSC1=O)Nc1ccc(F)c(F)c1F ?
VDR inh: -17%; PLK1 PBD inh: 24µM*; CCT chaperon mod: -2; Sfp inh: 15%; G9a block: -11%; Mm-Cpn inhibitor: 0%

Results for O=C(NNc1cc(Cl)ccc1Cl)c1cccs1 ?
VDR inh: -24%; PLK1 PBD inh: -22%; CCT chaperon mod: 2; Sfp inh: inconclusive; G9a block: 56µM*; Mm-Cpn inhibitor: 0%

Results for COc1cccc(CN2CCc3ccc(NC(=O)CCc4ccc(C)cc4)cc3C2)c1O ?
VDR inh: -6%; PLK1 PBD inh: 2%; CCT chaperon mod: -1; Sfp inh: 5%; G9a block: 40µM*; Mm-Cpn inhibitor: 3%

Results for CCN(c1cccc2ccccc12)S(=O)(=O)c1cccs1 ?
VDR inh: -16%; PLK1 PBD inh: inconclusive; CCT chaperon mod: -2; Mm-Cpn inhibitor: -4%

What do the screens show for `Cc1cc(C)n(-c2nc(C)c(C)c(=O)n2CC(=O)Nc2cccc([N+](=O)[O-])c2)n1`?
VDR inh: 0%; G9a block: 6.3µM*

How did COc1cc(OC)c(NC(=O)C2=C(C)C(=O)OC23CCN(C(C)=O)CC3)cc1Cl do in these assays?
VDR inh: -8%; G9a block: -2%[59 µM]

What do the screens show for `C/C=C\C=C\C(=O)N1CC2(CC(c3cccc(NC(=O)CC(c4ccccc4)c4ccccc4)c3)=NO2)C[C@H]1C(N)=O` (some centres not stated)?
VDR inh: inconclusive; PLK1 PBD inh: 34µM*; CCT chaperon mod: -2; Sfp inh: 45µM*; G9a block: -41%[12.7 µM]; Mm-Cpn inhibitor: 0%

Results for OC(COCC1COc2ccccc2O1)CN1CCCCC1 (configuration not stated) ?
VDR inh: -9%; PLK1 PBD inh: 30µM*; CCT chaperon mod: 0; Sfp inh: 11%; G9a block: -11%; Mm-Cpn inhibitor: 0%

What do the screens show for `Fc1ccc(N/N=C2/CC(c3ccccc3)Oc3ccccc32)c(F)c1` (configuration not stated)?
VDR inh: -22%; PLK1 PBD inh: -8%; CCT chaperon mod: -5; Sfp inh: inconclusive; G9a block: 10µM*; Mm-Cpn inhibitor: 1%

What do the screens show for `Cc1ccccc1S(=O)(=O)Cc1ccc(C(=O)N2CCN(c3cccc(Cl)c3)CC2)o1`?
VDR inh: -11%; G9a block: -35%[59 µM]

Results for COc1cccc(-c2nccc(NCCc3c[nH]c4ccc(OC)cc34)n2)c1 ?
VDR inh: 0%; Sfp inh: -20%; G9a block: -2%[0.501 µM]

How did CCOc1cccc2sc(NC(=O)CS(=O)(=O)c3ccc(C)cc3)nc12 do in these assays?
VDR inh: 16%; G9a block: -26%[59 µM]

How did CCOCCCNC(=S)N1CCN(Cc2ccc3c(c2)OCO3)CC1 do in these assays?
VDR inh: -11%; PLK1 PBD inh: -8%; CCT chaperon mod: -1; Sfp inh: inconclusive; Mm-Cpn inhibitor: -1%

Compound activity (PubChem BioAssay)
